Data reported in publication PMC5540273 (PLoS ONE, 2017).

Columns and labels:
Settings in all cases: concentration: 1 μM, replicates: in singlicate; n = 1
[1] = test system: T1, ASK2
T1 construct: gene MAP3K6

[2] = test system: AURKA
[3] = test system: AURKB
[4] = test system: AURKC
[5] = test system: AXL
[6] = test system: T2, BIKE
T2 construct: gene BMP2K

[7] = test system: BLK
[8] = test system: BMPR1A
[9] = test system: BMPR1B
[10] = test system: BMPR2
[11] = test system: BMX
[12] = test system: BRAF
[13] = test system: T3, BRK
T3 construct: gene PTK6

[14] = test system: BRSK1
[15] = test system: BRSK2
[16] = test system: BTK
[17] = test system: BUB1
[18] = test system: CAMK1B
[19] = test system: CAMK1D
[20] = test system: CAMK1G
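Further: KINOMEscan kinase panel screen.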

Row | SMILES | %Inh [1] | %Inh [2] | %Inh [3] | %Inh [4] | %Inh [5] | %Inh [6] | %Inh [7] | %Inh [8] | %Inh [9] | %Inh [10] | %Inh [11] | %Inh [12] | %Inh [13] | %Inh [14] | %Inh [15] | %Inh [16] | %Inh [17] | %Inh [18] | %Inh [19] | %Inh [20]
1 | COc1cc(Nc2nccc(N3CCC(NS(=O)(=O)c4ccc(NC(C)=O)cc4)CC3)n2)cc(OC)c1OC [GSK1379825] | 9% | 59% | 71% | 71% | 14% | 75% | 50% | 29% | 0% | 0% | 32% | 14% | 40% | 0% | 1% | 0% | 48% | 35% | 15% | 5%
2 | Cl.O=C(Nc1ccc(Oc2ccc3[nH]c(NC(=O)c4ccco4)nc3c2)cc1)Nc1cc(C(F)(F)F)ccc1F [GW683134] | 0% | 0% | 92.6% | 50% | 96% | 15% | 54% | 0% | 0% | 0% | 1% | 69% | 0% | 0% | 0% | 0% | 30% | 29% | 0% | 0%
3 | Cc1ccc(O)cc1Nc1ccnc2ccc(C(C)(C)C)cc12 [GW856805] | 32% | 30% | 36% | 24% | 42% | 9% | 95.1% | 16% | 79% | 33% | 19% | 63% | 91.4% | 5% | 20% | 0% | 30% | 29% | 28% | 0%
4 | Cl.N#CCc1ccc(Nc2nccc(Nc3ccc(Oc4ccccc4)cc3)n2)cc1 [GW639905] | 7% | 6% | 31% | 34% | 22% | 26% | 94.1% | 0% | 0% | 0% | 34% | 0% | 60% | 0% | 0% | 0% | 0% | 31% | 0% | 0%
5 | CS(=O)(=O)c1cccc(CNc2nc(Nc3ccc4c(c3)CCC(=O)N4)ncc2C(F)(F)F)c1 | 0% | 97.8% | 96.7% | 71% | 23% | 82% | 0% | 0% | 0% | 39% | 0% | 0% | 0% | 0% | 0% | 0% | 0% | 0% | 8% | 0%
6 | CN(C)c1ncnc2nc[nH]c12 [SKF-31736] | 0% | 12% | 54% | 0% | 0% | 0% | 0% | 0% | 7% | 46% | 0% | 9% | 0% | 0% | 0% | 0% | 40% | 0% | 0% | 8%
7 | Cc1ccc(NC(=O)c2ccc(Cl)c(Cl)c2)cc1-c1ccc(C(=O)Nc2ccncc2)cc1 [GSK1398460] | 0% | 7% | 1% | 67% | 100% | 40% | 45% | 0% | 0% | 0% | 6% | 34% | 10% | 7% | 10% | 0% | 6% | 28% | 24% | 0%
8 | Cc1ccccc1CC(=O)N1CCc2cc(-c3cn(C)c4ncnc(N)c34)ccc21 [GSK2603346] | 6% | 27% | 92% | 100% | 98.7% | 82% | 49% | 0% | 0% | 0% | 2% | 0% | 71% | 0% | 0% | 0% | 10% | 0% | 13% | 19%
9 | COc1ccc(C)c(Nc2ccnc(Nc3ccc(-c4cnc[nH]4)cc3)n2)c1.Cl [GW784041] | 0% | 20% | 8% | 56% | 0% | 37% | 59% | 70% | 99.9% | 0% | 46% | 0% | 20% | 8% | 9% | 0% | 0% | 0% | 25% | 8%
10 | COC(=O)Nc1nc2ccc(Oc3ccc(CC(=O)Nc4cc(C(F)(F)F)ccc4F)cc3)cc2[nH]1 [GW680903] | 0% | 0% | 60% | 52% | 23% | 3% | 32% | 6% | 0% | 1% | 16% | 45% | 20% | 1% | 0% | 0% | 63% | 30% | 0% | 0%
11 | CC(C)NCC(Cc1ccccc1)NC(=O)c1cc(Br)c(-c2ccnc3[nH]ccc23)s1.Cl.Cl (stereo not shown) [GSK1383281] | 11% | 95.1% | 93.8% | 91.7% | 74% | 79% | 0% | 0% | 0% | 8% | 5% | 0% | 0% | 0% | 0% | 0% | 43% | 29% | 27% | 0%
12 | COc1cccc(NC(=O)NCCNc2ccnc(Nc3ccc(F)cc3)n2)c1 [GSK1379879] | 0% | 19% | 40% | 45% | 3% | 14% | 18% | 0% | 0% | 5% | 4% | 0% | 30% | 0% | 0% | 0% | 58% | 0% | 8% | 0%
13 | CNc1nccc(-c2ccc3c(N)n[nH]c3c2)n1 [GSK2206003] | 0% | 8% | 0% | 46% | 0% | 94.1% | 54% | 7% | 71% | 6% | 2% | 0% | 10% | 22% | 15% | 3% | 71% | 0% | 28% | 22%
14 | O=C(Nc1n[nH]c2nc(-c3ccccc3O)ccc12)C1CC1 [SB-711880] | 34% | 31% | 81% | 6% | 18% | 41% | 0% | 0% | 0% | 8% | 0% | 0% | 0% | 38% | 19% | 0% | 2% | 9% | 4% | 0%
15 | COc1cc(Nc2ccnc3cc(-c4ccncc4)ccc23)cc(OC)c1OC.Cl [GW494610] | 0% | 0% | 82% | 27% | 31% | 0% | 94.9% | 62% | 99% | 10% | 37% | 60% | 19% | 0% | 9% | 90% | 42% | 2% | 0% | 9%
16 | COc1cccc2c(-c3ccncc3)c(-c3ccc(F)cc3)nn12 [GW468513] | 0% | 0% | 0% | 17% | 13% | 26% | 49% | 0% | 0% | 7% | 11% | 38% | 1% | 3% | 0% | 0% | 90% | 0% | 0% | 1%
17 | CCn1cnc2c(NCc3ccccc3)ncnc21 [SKF-96418] | 0% | 0% | 41% | 0% | 0% | 0% | 16% | 0% | 0% | 48% | 0% | 9% | 0% | 0% | 0% | 0% | 50% | 0% | 1% | 0%
18 | Fc1cc(Cl)ccc1Nc1ccnc2cc(-c3ccc(CN4CCSCC4)o3)ccc12 [GW560106] | 0% | 100% | 0% | 18% | 33% | 4% | 97.7% | 14% | 45% | 5% | 20% | 2% | 92.3% | 0% | 0% | 37% | 38% | 10% | 11% | 0%
19 | Nc1ncc(-c2ccc3nccc(-c4ccncc4)c3c2)cc1S(=O)(=O)N1CCCCC1 [GSK1693850] | 0% | 59% | 31% | 35% | 52% | 14% | 0% | 0% | 0% | 0% | 22% | 8% | 18% | 0% | 0% | 0% | 13% | 6% | 25% | 2%
20 | O=C(Nc1n[nH]c2cc(-c3cccs3)ccc12)C1CC1 [SB-731284] | 39% | 42% | 51% | 42% | 0% | 84% | 0% | 2% | 35% | 24% | 11% | 68% | 0% | 54% | 30% | 54% | 0% | 0% | 6% | 0%
